Reference: PubChem BioAssay (NCI)
The panel holds about 83,000 compounds, 20% with a hit somewhere; the sample as a whole holds those more often.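 Interpretation: 100, growth as untreated; towards 0, rising growth inhibition; 0, no net growth; 0 to -100, cell death. Compounds scoring below 10 were considered active.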 Active and inactive are the calls of the source.

tested on: OVCAR-8 ovarian; assay: NCI-60 one-dose screen, 48 h (100 = growth as untreated, 0 = no growth, -100 = all killed); conditions: 10 µM unless noted

Structure (SMILES) | growth
O=C(Cn1c2ccccc2c2ccncc21)N/N=C/c1c[nH]c2ccccc12 | 40.9% (inactive)
CC1(C)CC(=O)C2=C(C1)OC1=C(C(=O)CC(C)(C)C1)C2c1ccc(OCc2cn(-c3ccc(F)cc3F)nn2)cc1 | 95.3% (inactive)
c1ccc2c(c1)Oc1cccnc1-n1nccc1-2 | 99.6% (inactive)
NC(=NCCCOc1ccc(F)cc1)Nc1ccc(Cl)c(Cl)c1 | 88.6% (inactive)
O=C1OC(N(Cc2ccc(Cl)cc2)c2ccccc2)c2ccccc21 (centres undefined) | 107% (inactive)
O=C(Nc1cccc([N+](=O)[O-])c1)Nc1cccc([N+](=O)[O-])c1 | 63.3% (inactive)
CCOc1ccc(-n2c(-c3cc(OC)c(OC)c(OC)c3)nnc2-c2ccc(OC)cc2N)cc1 | 64.5% (inactive)
CC(=O)CC/C=C(\C)[C@H](O)[C@H](C)C(=O)O[C@H]1C[C@H](C)C=C2C=C[C@@]3(C)O[C@@H](O)CC(=O)[C@]3(C)[C@H]21 | -14.7% (active)
Cc1cccc[n+]1CCC[n+]1ccccc1C | 105% (inactive)
C#CC(=O)/C=C/CCCCCCC#CC(=O)CCC(=O)C#CCCCCCC/C=C/C(=O)C#C | 8.53% (active)
COc1ccc2c(c1)OC(N)=C(C#N)C2c1ccc(F)cc1 (centres undefined) | 34.4% (inactive)
CC1=C2C(=C[C@@](C)(CO)[C@@H]2OC(=O)N(C)CCN(C)C(=O)OC(C)(C)C)C(=O)[C@](C)(O)C12CC2 | 36.6% (inactive)
COc1ccc2c(-c3ccc(F)cc3)c(C#N)c(=NC(C)=O)oc2c1 | 50.2% (inactive)
CC(C)(C)OC(=O)NCc1cccc(N=C=S)c1 | 64.4% (inactive)
